Source: PubChem (National Center for Advancing Translational Sciences (NCATS))
D1 PAM: Potentiators of Human D1 Dopamine Receptor: qHTS | HEK293 TREx D1 cells, calcium flux, dopamine EC20 potentiation | potentiation, % at 10 µM | D(1A) dopamine receptor (Homo sapiens), P21728 | 360,000 compounds, 0.036% hits; in the data active means potentiation above about 30%
DRD3 antagonist: qHTS of D3 Dopamine Receptor Antagonist: qHTS; D(3) dopamine receptor (Homo sapiens), P35462; D3R cells, DiscoveRx beta-arrestin luminescence, antagonist mode; hits give low values; max response, negative = inhibition, %; 360,000 compounds, 2.5% hits; in the data active means max response below about -50%; inconclusive means no clear call, values can overlap the other calls
Target sequence (P35462 whole entry, looked up): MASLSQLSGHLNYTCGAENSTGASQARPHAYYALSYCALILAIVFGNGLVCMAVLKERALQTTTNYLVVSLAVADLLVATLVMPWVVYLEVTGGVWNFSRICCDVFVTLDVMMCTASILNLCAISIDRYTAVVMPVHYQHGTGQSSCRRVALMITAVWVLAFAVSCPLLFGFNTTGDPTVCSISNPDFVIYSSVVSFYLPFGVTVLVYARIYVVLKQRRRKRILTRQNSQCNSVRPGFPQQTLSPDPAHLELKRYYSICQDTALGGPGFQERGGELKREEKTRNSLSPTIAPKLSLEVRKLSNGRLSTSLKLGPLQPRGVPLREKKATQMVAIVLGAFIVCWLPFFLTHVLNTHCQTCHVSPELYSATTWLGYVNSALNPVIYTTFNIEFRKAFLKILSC
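Cells expressing the human receptor were seeded at 1500 cells/well, incubated overnight at 37 degrees C in 5% CO2, then exposed to library compounds with dopamine controls for 90 minutes at 37 degrees C before luminescent detection.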
DRD3 agonist: qHTS of D3 Dopamine Receptor Agonist: qHTS | AID 652048, 2013 | 410,000 compounds, 0.58% hits | D3R DiscoveRx beta-arrestin cells, luminescence, 90 min | max activation, %; in the data active means max activation above about 30%
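Cells at 1500/well, incubated overnight, then treated with pinned compounds (dopamine as control) for 90 min at 37 degrees C. DiscoveRx reagent added for 30 - 60 minutes at room temperature; luminescence read.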
D1 ag: Allosteric Agonists of the Human D1 Dopamine Receptor: qHTS; D(1A) dopamine receptor (Homo sapiens), P21728; HEK293 T-REx D1 cells, calcium flux, agonist mode; activation, % at 2 µM; 360,000 compounds, 1% hits; AID 504660, 2011; in the data active means activation above about 30%
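Inducible HEK293 T-REx D1 cells, force-coupled to calcium signalling, were plated at 4000 cells/well with tetracycline and held overnight at 30 C. After no-wash calcium dye loading, compound-evoked calcium rise over 180 s flagged agonists.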
D1 antagonist: Antagonist of Human D 1 Dopamine Receptor: qHTS. D(1A) dopamine receptor (Homo sapiens), P21728. HEK293 TREx D1 cells, calcium flux, dopamine EC80; hits give low values. activity change, negative = inhibition, % at 10 µM. 360,000 compounds, 3.2% hits; in the data active means activity change below about -30%
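Allosteric or orthosteric antagonism assessed as attenuation of the calcium response to EC80 dopamine, added 180 s after compound, in induced HEK293 Trex D1 cells loaded with no-wash calcium dye.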
BCR signal inh: qHTS Assay to Find Inhibitors of Chronic Active B-Cell Receptor Signaling. 340,000 compounds, 0.05% hits. ABC-DLBCL IkBa-CBG/CBR reporter, luminescence ratio, 4 h. AID 493014, 2011. Potency, µM (titrated, usually from 46.1 µM), most hits filed as inhibitors; active means well fitted inhibition curve with a large enough effect in the signal ratio, with a control signal flat, not every such curve was filed as active; inconclusive means small, poorly fitted or top-dose-only effect, or effect the other way, or a change in a side signal; the % refers to the signal ratio
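TMD8 ABC-DLBCL cells carrying doxycycline-inducible green luciferase fused to IkappaBalpha plus unfused red luciferase were exposed to compounds (up to 46 uM) for 4 hrs at 37C. Activity came from the overlap-corrected green/red luminescence ratio.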
Each line names hits and unclear results; the compound was inactive in the other large screens; ! = a repeat was not active. The list is not random: actives were taken first. Their share in the collection is about 6%.

O=C(CCc1nc(-c2ccccc2F)no1)NC1CCN(Cc2ccccc2)CC1	DRD3 antagonist -51, D1 ag 31, D1 antagonist -30
Cc1cc(NC(=O)CSc2nnc(-c3ccccc3)c(-c3ccccc3)n2)no1	D1 antagonist -78
Cn1c(=O)c2cc(C(=O)NCCCN3CCN(c4cccc(Cl)c4)CC3)sc2c2ccccc21	D1 antagonist -45 (no result: DRD3 antagonist, BCR signal inh)
Cc1[nH]c2ccc(Br)cc2c(=O)c1CN1CCOCC1	DRD3 antagonist -70
OC(COc1ccccc1)Cn1c2ccccc2c2ccccc21 (stereo unspecified)	none
CCCCn1c(OC(=S)N(CC)CC)cc(C)nc1=S	none (no result: D1 PAM, D1 ag, D1 antagonist, BCR signal inh)
COc1cc(CCC(=O)OCC(=O)Nc2ccc(Br)cc2F)cc(OC)c1OC	none (no result: D1 PAM)
CCc1ccc(CN(Cc2ccco2)c2cnc(S(C)(=O)=O)nc2C(=O)Nc2ccc(C)c(Cl)c2)cc1	none (no result: DRD3 antagonist, BCR signal inh)
CCn1nc(C)cc1C(=O)OCC(=O)c1ccc(Cl)cc1	D1 antagonist -63
Cc1cc(C)c2c(=O)n(-c3ccccc3)[nH]c2n1	none
CCCCCCCCSC1=CC(=O)C(OC)=C(OC)C1=O	DRD3 antagonist -106 (no result: D1 PAM, D1 ag, D1 antagonist, BCR signal inh)
COc1ccccc1N1CCN(C/C(C)=C/c2ccccc2)CC1	DRD3 antagonist -89
CCN1CCCC1CNC(=O)c1cc2c(-c3cccc(OC)c3)nn(C)c2s1 (stereo unspecified)	DRD3 antagonist -72, BCR signal inh inconclusive
CC(C)OCCCN1C(=O)c2[nH]nc(-c3ccccc3O)c2C1c1ccccc1F (stereo unspecified)	none (no result: DRD3 antagonist, BCR signal inh)
COc1ccc(C(=O)CCN2CCN(c3ccccc3F)CC2)cc1	DRD3 antagonist -99, BCR signal inh inconclusive (no result: D1 antagonist)
Cc1ccc2nc(Nc3nc(=O)c4ccccc4n3C)nc(C)c2c1	D1 ag 158, BCR signal inh inconclusive (no result: DRD3 antagonist, DRD3 agonist)
O=C(c1cc(F)ccc1F)C1CCCN(C(=O)CSc2ccccn2)C1 (stereo unspecified)	D1 antagonist -40
COC(=O)C[C@@H]1CC[C@H](NC(=O)CC2CC2)[C@@H](CO)O1	none (no result: D1 PAM, D1 ag, D1 antagonist, BCR signal inh)
O=C(O)CN1C(=O)C=CC1=O	none (no result: D1 PAM, D1 ag, D1 antagonist, BCR signal inh)
CC(C)(C)NC(=O)C1(C)CCC(=O)N1CCCn1ccnc1 (stereo unspecified)	none (no result: D1 PAM, D1 ag, D1 antagonist, BCR signal inh)
Cc1ccc(S(=O)(=O)c2nc(S(=O)(=O)c3ccccc3)sc2N2CCN(CCO)CC2)cc1	DRD3 antagonist -74, BCR signal inh inconclusive
COc1ccc(F)cc1C(=O)C1CCCN(Cc2c[nH]c3ccccc23)C1 (stereo unspecified)	DRD3 antagonist -107, D1 ag 47, D1 antagonist -43, BCR signal inh inconclusive
CC1=C(C(=O)N2CCCCCC2)CC(CC(=O)NCCc2ccccn2)C(=O)N1Cc1ccc(F)cc1 (stereo unspecified)	none (no result: D1 PAM, D1 ag, D1 antagonist, BCR signal inh)
CCCOc1ccc(N2C(=O)CC(NCc3cccs3)C2=O)cc1 (stereo unspecified)	none
O=C(N/N=C\c1c(O)ccc2ccccc12)c1ccc(Cn2cccn2)o1	D1 antagonist -30.2
COc1ccc(OCCCNCCc2ccccc2)cc1	DRD3 antagonist -52
O=C(COc1ccccc1Cl)NC(=S)Nc1ccc(CN2CCOCC2)cc1	none
COC(=O)c1ccc(NC(=S)NCCc2ccccc2C)cc1	D1 antagonist -36, BCR signal inh inconclusive
Cn1c(CSCc2ccc(Cl)c(Cl)c2)nnc1SCC(=O)Nc1nccs1	none
Cc1cn2c(=O)cc(COC(=O)c3ccc(NC(=O)COc4ccc(C)c(C)c4)cc3)nc2s1	D1 antagonist -36 (no result: DRD3 antagonist, BCR signal inh)
CCOC(=O)CSC1=NC(=O)/C(=C/c2ccc(OC)cc2)S1	D1 antagonist -37, BCR signal inh inconclusive
O=C(CN1CCN(c2ccc(Cl)cc2)CC1)NCc1ccccc1	none
O=[N+]([O-])c1ccc(/C=C/C2=NN(c3ccccc3)C(c3ccco3)C2)o1 (stereo unspecified)	DRD3 antagonist inconclusive, D1 ag 97, BCR signal inh inconclusive
Cc1cccc2sc(N(CCCN(C)C)C(=O)c3ccc(C(=O)c4ccccc4)cc3)nc12	DRD3 antagonist inconclusive, D1 antagonist -31, BCR signal inh inconclusive
Clc1ccccc1-c1ccc2ncnc(NCc3cccs3)c2c1	D1 antagonist -41.8, BCR signal inh inconclusive (no result: DRD3 antagonist, DRD3 agonist)
O=C(CCCc1ccccc1)Nc1ccnn1C1CCN(Cc2ccccc2)CC1	D1 ag 34, BCR signal inh inconclusive
CC1Cc2nc(SCC(=O)N3CCOCC3)n(C)c(=O)c2S1 (stereo unspecified)	none
Cc1cc2ccccn2c1C(C[N+](=O)[O-])c1ccc(N(C)C)cc1 (stereo unspecified)	D1 ag 42
Cc1cc(C(=O)Cn2nnc3ccccc3c2=O)c(C)n1-c1ccccc1F	D1 antagonist -53
Cc1ccc(S(=O)(=O)C(CNC(=O)COc2ccccc2)c2ccco2)cc1 (stereo unspecified)	none (no result: DRD3 antagonist, D1 antagonist)
CC(C)CC(NC(=O)C1CCC(C)CC1)C(=O)Nc1ccccn1 (stereo unspecified)	D1 antagonist -32
C[C@H]1C[C@@H]2[C@H]([C@@H](O)C[C@@]3(C)[C@H]2CC[C@]3(O)C(=O)COC(=O)CCC(=O)O)[C@@]2(C)C=CC(=O)C=C12	none (no result: D1 PAM, DRD3 antagonist, D1 ag, D1 antagonist, BCR signal inh)
C=CCOc1ccc(CNc2nccs2)cc1OCC	DRD3 antagonist -54
O=C(COc1ccc(F)cc1)NCc1ccc2c(c1)CCN2C(=O)c1ccccc1	BCR signal inh inconclusive (no result: DRD3 antagonist)
Cc1nnc2ccc(-c3cccc(NC(=O)c4ccco4)c3)nn12	D1 antagonist -33
Nc1ncnc(Sc2ncccn2)c1[N+](=O)[O-]	DRD3 antagonist -84, BCR signal inh inconclusive (no result: D1 antagonist)
Clc1ccc2c(c1)-n1cc(-c3ccccc3)nc1CO2	none (no result: DRD3 antagonist, BCR signal inh)
COc1ccc(-c2noc(CCCCC(=O)N3CCN(c4cc(C)ccc4C)CC3)n2)cc1	DRD3 agonist 53, BCR signal inh inconclusive (no result: D1 PAM, D1 ag, D1 antagonist)
CCOC(=O)c1cccc(NC(=O)N2CCC(CN3CCCCCC3)CC2)c1	none (no result: DRD3 antagonist, BCR signal inh)
CN(C)CCCN(Cc1ccccc1)C(=S)Nc1cccc(C(F)(F)F)c1	BCR signal inh inconclusive
COCCNC(=S)NC1CC2CCC(C1)N2Cc1ccccc1 (stereo unspecified)	DRD3 antagonist inconclusive
COc1ccc(/C=C/C(=O)Nc2cccc(C(C)=O)c2)cc1	D1 antagonist -40, BCR signal inh inconclusive
O=C(NCc1ccccc1C(F)(F)F)C1CC(c2cc(C(F)(F)F)cc(C(F)(F)F)c2)=NO1 (stereo unspecified)	none
